Data from PubChem BioAssay (NCI).
The panel holds about 79,000 compounds, 15% with a hit somewhere; the sample as a whole holds those more often. Activity calls are given as the source filed them. Cut-off read from the data, not from the text of the source: active = growth inhibition above about 70%; inactive = the rest.

Legend:
[1] = NCI Yeast Anticancer Drug Screen. Data for the rad52 strain (AID 147);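 note: 0% = growth of vehicle-treated control cultures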; conditions: S. cerevisiae rad52 mutant growth inhibition, hits give high values
In short: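 Vehicle-treated cultures served as the reference for growth inhibition of compound-exposed yeast bearing a DNA repair mutation.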

[2] = NCI Yeast Anticancer Drug Screen. Data for the wt1 strain (AID 149);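 note: 0% = growth of vehicle-treated wt1 cultures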; conditions: S. cerevisiae wt1 strain (SPY 50644) growth inhibition, hits give high values
In short: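 Each compound is tested on wt1 yeast and the loss of growth versus vehicle gives the inhibition value.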

[3] = NCI Yeast Anticancer Drug Screen. Data for the rad50EPP+ strain (AID 151);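 note: 0% = growth of vehicle-treated control cultures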; conditions: S. cerevisiae rad50 mutant strain, hits give high values
In short: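 In this screen, rad50EPP+ yeast were exposed to compounds. Growth inhibition was scored against vehicle-treated controls.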

[4] = NCI Yeast Anticancer Drug Screen. Data for the mgt1 strain (AID 153); conditions: S. cerevisiae mgt1 mutant growth inhibition, hits give high values
In short: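 mgt1 strain exposed; growth vs vehicle control recorded as inhibition.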

[5] = NCI Yeast Anticancer Drug Screen. Data for the rad50 strain (AID 155);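 note: 0% = growth of vehicle-only cultures of the same strain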; conditions: S. cerevisiae rad50 strain growth inhibition, hits give high values
In short: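 Vehicle-treated cultures provide the reference for the growth inhibition reported for compound-exposed, repair-deficient yeast.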

[6] = NCI Yeast Anticancer Drug Screen. Data for the mec2-1 strain (AID 157); conditions: S. cerevisiae mec2-1 strain, hits give high values
In short: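 Vehicle-treated cultures served as reference for growth inhibition of compound-exposed mec2-1 yeast.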

[7] = NCI Yeast Anticancer Drug Screen. Data for the rad14 strain (AID 159);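 note: 0% = growth of vehicle-treated control cultures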; conditions: S. cerevisiae rad14 strain growth inhibition, hits give high values
In short: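 Inhibition of growth is reported for a repair-deficient yeast mutant following compound treatment, calculated relative to cultures that received vehicle.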

[8] = NCI Yeast Anticancer Drug Screen. Data for the sgs1 mgt1 strain (AID 161);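 note: 0% = growth of cultures given vehicle only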; conditions: S. cerevisiae sgs1 mgt1 strain, hits give high values
In short: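 Genetically altered yeast, compound exposure, growth inhibition relative to vehicle.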

[9] = NCI Yeast Anticancer Drug Screen. Data for the CLN2oe strain (AID 163);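 note: 0% = growth of vehicle-only control cultures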; conditions: S. cerevisiae CLN2oe strain, hits give high values
In short: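 Inhibition relative to vehicle-treated yeast is reported. Cells: strain with genetic alteration in cell-cycle control, grown with compound.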

[10] = NCI Yeast Anticancer Drug Screen. Data for the cln2 rad14 strain (AID 165);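 note: 0% = growth equal to vehicle treated cultures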; conditions: S. cerevisiae cln2 rad14 strain, hits give high values
In short: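 Each compound was tested on cln2 rad14 yeast. Inhibition of growth was calculated against vehicle-exposed controls.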

[11] = NCI Yeast Anticancer Drug Screen. Data for the bub3 strain (AID 167); conditions: S. cerevisiae bub3 mutant strain, hits give high values
In short: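 Mutant yeast screening strain plus compound; vehicle-treated cultures serve as the 0% inhibition reference.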

[12] = NCI Yeast Anticancer Drug Screen. Data for the wt2 strain (AID 169); conditions: S. cerevisiae wt2 strain growth inhibition, hits give high values
In short: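 Inhibition of yeast growth was determined after compound treatment, normalised to controls receiving only vehicle.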

[13] = NCI Yeast Anticancer Drug Screen. Data for the mlh1 strain (AID 171);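 note: 0% = growth of vehicle-treated control cultures of the same strain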; conditions: S. cerevisiae mlh1 strain growth inhibition, hits give high values
In short: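 Vehicle-normalised growth inhibition of a repair- or checkpoint-altered yeast strain following compound treatment.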

[14] = NCI Yeast Anticancer Drug Screen. Data for the sgs1 strain (AID 173);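 note: 0% = growth of vehicle-only control cultures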; conditions: S. cerevisiae sgs1 mutant, hits give high values
In short: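 Screen format: yeast with repair or checkpoint alterations, compound exposure, growth read relative to vehicle.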

[15] = NCI Yeast Anticancer Drug Screen. Data for the mlh1 rad18 strain (AID 175); conditions: S. cerevisiae mlh1 rad18 strain growth inhibition, hits give high values
In short: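 Vehicle-treated cultures served as the reference for growth inhibition in a yeast strain carrying DNA damage repair alterations exposed to each compound.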

[16] = NCI Yeast Anticancer Drug Screen. Data for the rad18 strain (AID 177); conditions: S. cerevisiae rad18 mutant growth inhibition, hits give high values
In short: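 Test articles were incubated with altered yeast defective in DNA damage repair. Results are given as inhibition of growth versus vehicle.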

[17] = at 5.0 µM (retest, dose inferred, filed as 0.5)
[18] = at 50.0 µM (retest, dose inferred, filed as 5.0)

Measured: growth inhibition

Cc1cccc(NC(=O)CBr)c1
inactive: [1]; at 1.2 µM 3% | [1]; at 3.7 µM 41% | [2]; at 1.2 µM 1% | [2]; at 3.7 µM 24% | [3]; at 1.2 µM -10% | [3]; at 3.7 µM -3% | [3]; at 11.0 µM 26% | [4]; at 1.2 µM -2% | [4]; at 3.7 µM 22% | [5]; at 1.2 µM 6% | [5]; [17] 21% | [6]; at 1.2 µM 7% | [6]; at 3.7 µM 44% | [6]; [17] 1% | [7]; at 1.2 µM -27% | [7]; at 3.7 µM 57% | [8]; [17] 49% | [9]; at 1.2 µM 2% | [9]; at 3.7 µM 22% | [10]; [17] 34% | [11]; at 1.2 µM 13% | [11]; at 3.7 µM 58% | [11]; [17] 63% | [12]; at 1.2 µM 1% | [12]; at 3.7 µM 33% | [13]; at 1.2 µM -2% | [13]; at 3.7 µM 46% | [14]; at 1.2 µM 9% | [14]; at 3.7 µM 55% | [15]; [17] 45% | [16]; at 1.2 µM 5% | [16]; at 3.7 µM 39%
active: [1]; at 11.0 µM 97% | [1]; at 33.0 µM 98% | [1]; at 100.0 µM 99% | [2]; at 11.0 µM 98% | [2]; at 33.0 µM 99% | [2]; at 100.0 µM 98% | [3]; at 33.0 µM 96% | [3]; at 100.0 µM 99% | [4]; at 11.0 µM 99% | [4]; at 33.0 µM 99% | [4]; at 100.0 µM 99% | [5]; at 3.7 µM 73% | [5]; at 11.0 µM 97% | [5]; at 33.0 µM 99% | [5]; [18] 99% | [5]; at 50.0 µM 99.2% | [5]; at 100.0 µM 99% | [6]; at 11.0 µM 98% | [6]; at 33.0 µM 99% | [6]; [18] 99% | [6]; at 50.0 µM 99.7% | [6]; at 100.0 µM 99% | [7]; at 11.0 µM 99% | [7]; at 33.0 µM 99% | [7]; at 100.0 µM 99% | [8]; [18] 99% | [8]; at 50.0 µM 99.2% | [9]; at 11.0 µM 96% | [9]; at 33.0 µM 98% | [9]; at 100.0 µM 98% | [10]; [18] 99% | [10]; at 50.0 µM 99.1% | [11]; at 11.0 µM 97% | [11]; at 33.0 µM 98% | [11]; [18] 98% | [11]; at 50.0 µM 99.6% | [11]; at 100.0 µM 99% | [12]; at 11.0 µM 98% | [12]; at 33.0 µM 99% | [12]; at 100.0 µM 99% | [13]; at 11.0 µM 99% | [13]; at 33.0 µM 99% | [13]; at 100.0 µM 99% | [14]; at 11.0 µM 99% | [14]; at 33.0 µM 99% | [14]; at 100.0 µM 99% | [15]; [18] 99% | [15]; at 50.0 µM 99.3% | [16]; at 11.0 µM 97% | [16]; at 33.0 µM 99% | [16]; at 100.0 µM 99%

Cn1cnc(N)c1C(=N)[Se]
inactive: [1]; at 1.2 µM 7% | [1]; at 3.7 µM 26% | [2]; at 1.2 µM -1% | [2]; at 3.7 µM 3% | [2]; at 11.0 µM 10% | [2]; at 33.0 µM 47% | [3]; at 1.2 µM 66% | [4]; at 1.2 µM 1% | [4]; at 3.7 µM -1% | [4]; at 11.0 µM 4% | [4]; at 33.0 µM 44% | [4]; at 100.0 µM 57% | [5]; at 1.2 µM 27% | [5]; at 3.7 µM 59% | [5]; [17] -44% | [6]; at 1.2 µM -2% | [6]; at 3.7 µM 0% | [6]; [17] -46% | [6]; at 11.0 µM 48% | [6]; [18] 50% | [7]; at 1.2 µM 9% | [7]; at 3.7 µM 15% | [7]; at 11.0 µM 46% | [8]; [17] -61% | [8]; [18] -32% | [8]; at 50.0 µM 13.3% | [9]; at 1.2 µM 1% | [9]; at 3.7 µM -2% | [9]; at 11.0 µM -3% | [9]; at 33.0 µM 11% | [9]; at 100.0 µM 28% | [10]; [17] -60% | [10]; [18] -40% | [10]; at 50.0 µM -53.6% | [11]; at 1.2 µM 4% | [11]; at 3.7 µM 15% | [11]; [17] -67% | [11]; [18] 64% | [12]; at 1.2 µM 10% | [12]; at 3.7 µM 25% | [12]; at 11.0 µM 59% | [14]; at 1.2 µM 2% | [14]; at 3.7 µM -1% | [14]; at 11.0 µM 40% | [15]; [17] -126% | [16]; at 1.2 µM -9% | [16]; at 3.7 µM 7% | [16]; at 11.0 µM 58%
active: [1]; at 11.0 µM 70% | [1]; at 33.0 µM 95% | [1]; at 100.0 µM 95% | [2]; at 100.0 µM 80% | [3]; at 3.7 µM 90% | [3]; at 11.0 µM 98% | [3]; at 33.0 µM 98% | [3]; at 100.0 µM 95% | [5]; at 11.0 µM 93% | [5]; at 33.0 µM 95% | [5]; [18] 89% | [5]; at 50.0 µM 96.5% | [5]; at 100.0 µM 93% | [6]; at 33.0 µM 93% | [6]; at 50.0 µM 86.5% | [6]; at 100.0 µM 93% | [7]; at 33.0 µM 91% | [7]; at 100.0 µM 94% | [11]; at 11.0 µM 80% | [11]; at 33.0 µM 97% | [11]; at 50.0 µM 78.2% | [11]; at 100.0 µM 94% | [12]; at 33.0 µM 77% | [12]; at 100.0 µM 87% | [14]; at 33.0 µM 84% | [14]; at 100.0 µM 92% | [15]; [18] 84% | [15]; at 50.0 µM 80.5% | [16]; at 33.0 µM 80% | [16]; at 100.0 µM 91%
